Screening data from PubChem BioAssay.
An excerpt weighted towards active compounds, which were near 17% of everything screened.
TDP1 block: qHTS Assay for Inhibitors of Tyrosyl-DNA Phosphodiesterase (TDP1); 0.28% of 350,000 active; recombinant TDP1, AlphaScreen DNA substrate cleavage; Tyrosyl-DNA phosphodiesterase 1 (Homo sapiens), Q9NUW8; Potency, µM (top dose mostly 130 µM), for inactives: at the top dose activity change, negative = inhibition, actives largely listed as inhibitors; further: on the % scale 0 is the no-effect control and ±100 the full control effect; nearly all actives have a fitted effect of over 40% in size
Target sequence (Q9NUW8 whole entry, looked up): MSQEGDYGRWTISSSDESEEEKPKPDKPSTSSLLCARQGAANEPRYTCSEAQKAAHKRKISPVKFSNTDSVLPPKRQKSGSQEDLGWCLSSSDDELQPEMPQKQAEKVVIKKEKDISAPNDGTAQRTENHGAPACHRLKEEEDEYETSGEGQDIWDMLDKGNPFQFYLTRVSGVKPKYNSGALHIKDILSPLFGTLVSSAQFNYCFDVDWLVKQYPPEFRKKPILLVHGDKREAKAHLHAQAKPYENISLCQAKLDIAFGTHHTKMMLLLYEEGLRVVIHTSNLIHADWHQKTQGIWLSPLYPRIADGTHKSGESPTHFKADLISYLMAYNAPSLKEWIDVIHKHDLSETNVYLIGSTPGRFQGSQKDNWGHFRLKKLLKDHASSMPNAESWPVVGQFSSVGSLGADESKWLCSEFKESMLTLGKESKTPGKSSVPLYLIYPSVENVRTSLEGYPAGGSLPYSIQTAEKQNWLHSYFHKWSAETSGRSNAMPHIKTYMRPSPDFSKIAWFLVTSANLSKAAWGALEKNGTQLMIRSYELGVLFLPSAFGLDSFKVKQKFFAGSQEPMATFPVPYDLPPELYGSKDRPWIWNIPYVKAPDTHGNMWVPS
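Compounds were preincubated with Tdp1 (1 nM final) for 15 min at room temperature before substrate (15 nM final) started a 5 min reaction; beads (10 ug/ml final) were then added for 10 min before AlphaScreen detection.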
DT40 TDP1 CPT: qHTS for Inhibitors of human tyrosyl-DNA phosphodiesterase 1 (TDP1): qHTS in cells in presence of CPT. AID 686979, 2013. 12% of 420,000 active. chicken DT40 Tdp1-/-;hTDP1 cells + 20 nM CPT, ATP luminescence, 48 h. Potency, µM (top dose mostly 46.2 µM), for inactives: top-dose activity change, negative = growth inhibition, actives largely listed as inhibitors; further: on the % scale 0 is the no-effect control and ±100 the full control effect; nearly all actives have a fitted effect of over 55% in size
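Cell growth measured by CellTiter-Glo luminescence after a minimum 48 h, 37 C compound exposure with 20 nM CPT in Tdp1-knockout DT40 cells stably expressing hTDP1, seeded 400/well; qHTS titration format.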
TDP1 cell noCPT: qHTS for Inhibitors of human tyrosyl-DNA phosphodiesterase 1 (TDP1): qHTS in cells in absence of CPT; DT40 Tdp1-/- hTDP1 cells, no CPT, ATP luminescence, 48 h; Potency, µM (series often up to 46.2 µM), inactives show at the highest dose activity change, negative = growth inhibition, usual class: inhibitors; 15% of 420,000 active; further: on the % scale 0 is the no-effect control and ±100 the full control effect; nearly all actives have a fitted effect of over 55% in size
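Growth of hTDP1-complemented DT40 Tdp1-knockout cells is measured by ATP luminescence after at least 48 hr compound exposure at 37 °C, with DMSO substituting for the 20 nM CPT used in the parallel screen.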
ClpP mod: qHTS Assay for Activators of ClpP | purified B. subtilis ClpP, FRET peptide cleavage, 20 min | Potency, µM (series often up to 57.5 µM), inactives show at the top dose activity change, negative = active | 1.9% of 340,000 active | AID 651965, 2013; active means well fitted falling curve with a large enough effect; inconclusive means small, poorly fitted or top-dose-only effect; inactive means no such curve, though single readings can be large or run the other way; further: the source files actives as falling curves though it sought activators and does not explain the sign; nearly all actives have a fitted effect of over 65% in size
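FRET quenching reversal measured ClpP activation: 10 microg/mL B. subtilis ClpP at pH 8 with the FRET-FV decapeptide, read at 430 nm after 320 nm excitation. The 20-min minus 0-min signal was scaled between DMSO/no-enzyme wells and ADEP (5.8 microM final).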
An asterisk follows results filed as active; ? = inconclusive; / = no result shown; [ ] = remark or other dose. Unless noted, the call rests on the fitted dose curve; in most records, active means well fitted curve in the direction sought with a large enough effect; inconclusive means small, poorly fitted or top-dose-only effect, or another doubt; inactive means no such curve, though single readings can be large; an effect the other way counts as inactive or inconclusive. Potency means the concentration at half of the fitted maximal effect.

SMILES	TDP1 block	DT40 TDP1 CPT	TDP1 cell noCPT	ClpP mod
COC(=O)[C@@H]1CCCN1Cc1ccc2c(c1)CN(Cc1cc(OC)c3c(c1)OCO3)CCO2	/	23.4%[9.04 µM]	?	/
COc1ccc(Cl)cc1NC(=O)CCCn1c(C)c2cnn(-c3ccccc3)c(=O)c2c1C	2.5%	23.1µM*	?	2.5%
CCc1nc(N=Nc2c(O)[nH]c3ccccc23)c2c3c(sc2n1)CCC3	3.4%	13µM*	16.4µM*	2.1%
CCn1c(-c2ccc(N(C)C)cc2)nc2ccccc21	5.8%	11.6µM*	3.66µM*	124.8%
COc1cc2nc(NCCc3cccc(C)c3)n3nc(-c4ccccc4)nc3c2cc1OC	2.0%	?	?	-20.4%
Cc1cccc(C(O)c2ncc(-c3cccc(C(F)(F)F)c3)[nH]2)c1C (centres undefined)	/	?	?	-0.5%
COc1ccccc1-c1ccc2c(c1)C(C)(Cc1ccc(F)c(Cl)c1)C(=O)N2 (centres undefined)	/	?	?	-0.7%
O=C(CCC1N=C2c3ccccc3N=C(SCc3ccccc3Cl)N2C1=O)NCc1cccs1 (centres undefined)	2.5%	?	20.6µM*	0.0%
COCCN1C[C@@H](CO)O[C@@H](n2cnc3c(NCc4ccncc4)ncnc32)C1	/	?	-11.7%	-6.8%
Cc1ccc(CNC(=O)CSc2ncc(S(=O)(=O)c3ccc(C)c(Cl)c3)c(=O)[nH]2)cc1	-1.8%	/	/	-0.2%
Cc1nc(NC2CCCCC2)c2nc(-c3ccccc3)n(CCCN(C)C)c2n1	9.3%	/	/	/
CN(C)c1ccc(/C=N/NC(=O)c2cccc(N3CCCC3=O)c2)cc1	-2.4%	-1.9%	-17.2%	/
Cc1ccc(NS(=O)(=O)c2ccc(OCC(N)=O)cc2)cc1	-7.7%	16.4%	-5.7%	/
CC[C@H](C)[C@H](NC(=O)[C@H](CC(C)C)NC(=O)[C@@H](N)CO)C(=O)NCC(=O)N[C@@H](CCCN=C(N)N)C(=O)N[C@@H](CC(C)C)C(=O)O	6.9%	/	/	/
COc1cccc(-c2cc(C(=O)Nc3cc(OC)c(OC)c(OC)c3)on2)c1	2.6%	5.8µM*	2.91µM*	-0.1%
CCC(C)NC(=S)Nc1ccc2nc(N3CCN(CC)CC3)cc(C)c2c1 (centres undefined)	4.6%	?	23.1µM*	?
Cc1ccc(-c2noc(-c3ccccc3F)n2)cc1	-11.0%	7.3%	-6.4%	/
CC[n+]1c(/C=C2\Sc3ccccc3N2C)ccc2cccc(C)c21	4.7%	0.517µM*	0.517µM*	0.6%
COc1ccc(C=C(c2ccc(OC)cc2)c2ccc(OC)cc2)cc1	-7.9%	-22.0%	?	31.6µM*
O=C(Sc1nnc(-c2ccccc2)o1)N1c2ccccc2Sc2ccccc21	15.2%[56.1 µM]	20.6µM*	18.4µM*	-13.7%
Cc1ccc(C(=O)C[n+]2cc(Br)cc(Br)c2)cc1[N+](=O)[O-]	-5.3%	-25.5%	?	1.5%
CCN(CC)c1ccc(/C=N/n2c(C)nc3ccccc3c2=O)cc1	/	?	?	-0.8%
CCOC(=O)c1c(S(=O)(=O)N2CCCC(C(=O)Nc3cccc(Cl)c3)C2)c(C)n(C)c1C (centres undefined)	-0.5%	9.2µM*	?	0.0%
CN(C)c1nc2c(N)ncnc2n1C1OC(CO)C(O)C1O (centres undefined)	/	3.6%	3.0%	-5.9%
Cc1cc(-c2ccc(C)c(S(=O)(=O)NC(c3cccs3)C(C)C)c2)on1 (centres undefined)	7.9%	18.4µM*	18.4µM*	-1.3%
SMILES	TDP1 block	DT40 TDP1 CPT	TDP1 cell noCPT	ClpP mod
O=C1NC(=S)S/C1=C/c1ccc(N2CCOCC2)o1	0.0%	?	?	-1.2%
CCCCCCCCN(CCCCCCCC)c1ccc(/C=C/c2ccnc3ccccc23)cc1	/	-2.5%	-21.5%	2.5%
O=C(/C=C/c1ccc(Cl)cc1)NC(=S)Nc1ccc(CN2CCOCC2)cc1	-0.6%	?	23.1µM*	/
Cc1ccc(CNC(=O)Cc2coc3cc(C)cc(C)c23)cc1	2.5%	-3.4%	?	-1.9%
COc1cccc(/C=C/C(=O)Nc2ccc3nc(N4CCN(C)CC4)cc(C)c3c2)c1OC	11.8%	6.51µM*	5.17µM*	-2.1%
Cn1c(=O)n(CC(=O)N2CCN(c3nnc(-c4ccccc4)c4ccccc34)CC2)c2ccccc21	5.2%	?	?	-1.4%
Cc1cc(Nc2ccccc2)n(-c2ccc(Br)cc2)n1	-7.0%	18.4µM*	?	-0.4%
O=C(O)C1Cc2ccccc2CN1C(=O)COc1ccc(Br)cc1 (centres undefined)	22.4µM*	9.8%	-24.1%	/
CC(C)c1ccccc1NC(=S)NC1CCCCC1	10.3%	-2.1%	?	/
CCOC(=O)c1ccc(NC(C)=O)c([N+](=O)[O-])c1	5.2%	25.9µM*	-100.5%	/
CCOc1ccc(CNC(=O)C2CCN(C3=NS(=O)(=O)C(c4ccc(C)cc4)=C3CC)CC2)cc1	3.9%	18.4µM*	?	-2.3%
Cc1ccc(S(=O)(=O)NNC(=O)Nc2ccc(Cl)c(Cl)c2)cc1	7.2%	?	16.4µM*	0.4%
Cc1ccc(C(=O)COC(=O)c2cc(=O)[nH]c3ccccc23)cc1C	-6.0%	-3.4%	-23.8%	/
COc1ccccc1-c1cccc([C@@H]2C[C@H]3[C@H](CON3C)CN2C(=O)CCc2ccccc2)c1	/	18.4µM*	?	1.0%
O=C(c1ccc(NC2=NC3CS(=O)(=O)CC3S2)cc1)N1CCN(c2ccc([N+](=O)[O-])cc2)CC1 (centres undefined)	2.2%	-7.7%	0.2%	0.3%
CC(NC(=O)c1cccs1)c1ccccc1 (centres undefined)	/	-4.4%	3.9%	-2.5%
CCOC(=O)c1ccc2c(c1)N(Cc1ccc(F)cc1Cl)C(=O)c1ccccc1S2	0.0%	?	?	-2.1%
Cc1ccc(NC(=O)NC2CCCCC2)c(C)c1	3.5%	1.03µM*	1.16µM*	0.9%
CCOc1cccc2cc(-c3nc4sc5c(c4c(=O)[nH]3)CCC(C(C)(C)C)C5)c(=O)oc12 (centres undefined)	-7.8%	-6.0%	-3.3%	1.9%
Cc1ccc(-c2cc(C(=O)Nc3cccnc3)c3ccccc3n2)s1	0.3%	?	?	15.8µM*
COc1ccc(CN(C)C(=O)c2cccc(Oc3ccccc3)c2)c(OC)c1OC	-1.4%	?	?	/
CCN(CC)CCCCn1c(-c2ccccc2)nc2c(NC3CCCCC3)nc(C)nc21	5.1%	/	/	/
O=C1CSC(c2cn(-c3ccccc3)nc2-c2cc3ccccc3oc2=O)N1Cc1ccccc1 (centres undefined)	3.6%	?	?	28.2µM*
COc1ccccc1NC(=O)c1ccc(COc2ccccc2OC)o1	5.4%	-15.9%	-23.8%	-1.1%
COc1ccc(C(CNC(=O)c2oc3cc(C)c(C)cc3c2C)N2CCCCC2)cc1 (centres undefined)	5.7%	13µM*	9.2µM*	-0.7%
O=C1CCc2cc(S(=O)(=O)Nc3ccc4ccccc4c3)ccc2N1	2.3%	/	/	/
C#CCCc1cscc1/C=[N+](\[O-])c1ccc(C(=O)OCC)cc1	2.2%	23.1µM*	?	1.5%
Cc1ccc(C)c(NS(=O)(=O)c2cc(C(=O)NCc3ccccn3)ccc2C)c1	4.3%	?	29.1µM*	-1.0%
